# Screens: PubChem BioAssay, several laboratories
# Cl transport mod: KCC2 (human) Cl- transport modulation; hit rate 2.2% among 190,000; KCC2 cells, thallium flux FluoZin-2 fluorescence; AID 1456; Q9H2X9; B-score of Tl+ flux slope (higher = more flux/activation; lower = inhibition) at 10 µM;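 active = thallium flux slope and its plate-corrected score both differing from the plate sample mean at a set confidence after two filtering rounds, in either direction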;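 note: slope of fluorescence scaled to starting intensity during 10 to 20 s after thallium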
# Target sequence (Q9H2X9 whole entry, looked up): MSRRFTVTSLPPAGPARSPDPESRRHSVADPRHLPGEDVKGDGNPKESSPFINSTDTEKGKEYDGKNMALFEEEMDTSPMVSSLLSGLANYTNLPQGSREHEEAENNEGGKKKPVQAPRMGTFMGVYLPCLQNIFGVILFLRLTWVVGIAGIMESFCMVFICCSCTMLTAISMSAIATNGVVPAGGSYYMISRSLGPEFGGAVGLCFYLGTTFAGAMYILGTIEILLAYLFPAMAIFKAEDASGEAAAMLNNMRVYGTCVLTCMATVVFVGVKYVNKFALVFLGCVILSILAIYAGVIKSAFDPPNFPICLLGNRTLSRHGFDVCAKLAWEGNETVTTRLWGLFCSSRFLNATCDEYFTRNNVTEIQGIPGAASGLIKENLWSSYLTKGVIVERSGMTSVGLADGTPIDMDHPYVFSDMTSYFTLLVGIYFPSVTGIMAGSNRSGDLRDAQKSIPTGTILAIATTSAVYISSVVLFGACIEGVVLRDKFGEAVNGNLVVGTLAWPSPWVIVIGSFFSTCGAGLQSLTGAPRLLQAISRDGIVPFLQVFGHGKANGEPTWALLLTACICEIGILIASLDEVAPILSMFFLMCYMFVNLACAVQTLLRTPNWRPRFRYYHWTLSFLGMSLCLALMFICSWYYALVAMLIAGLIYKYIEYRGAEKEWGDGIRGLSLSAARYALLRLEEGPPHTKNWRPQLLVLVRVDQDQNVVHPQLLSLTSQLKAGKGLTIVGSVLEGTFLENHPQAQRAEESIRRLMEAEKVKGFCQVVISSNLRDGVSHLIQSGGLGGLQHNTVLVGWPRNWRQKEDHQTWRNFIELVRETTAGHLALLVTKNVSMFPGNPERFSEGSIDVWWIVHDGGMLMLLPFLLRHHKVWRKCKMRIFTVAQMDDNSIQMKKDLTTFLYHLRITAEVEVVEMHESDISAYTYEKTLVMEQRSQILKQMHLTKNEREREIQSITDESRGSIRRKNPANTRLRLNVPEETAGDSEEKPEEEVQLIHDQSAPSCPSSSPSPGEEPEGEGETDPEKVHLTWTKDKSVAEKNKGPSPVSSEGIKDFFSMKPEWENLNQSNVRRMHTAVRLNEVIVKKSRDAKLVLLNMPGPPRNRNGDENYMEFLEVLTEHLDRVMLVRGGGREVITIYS
# Insulin prom inh: TRM-6 insulin promoter activity inhibition; AID 1273; hit rate 0.9% among 130,000; inhibition, % at 2 µM; TRM-6 cells (human fetal islet line), insulin promoter-eGFP reporter, imaging; reporter expression induced with tamoxifen;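 active = inhibition above the mean plus 3 SD, with well images judged a real hit on visual review, cut at about 60% in these data, passing the limit was not always enough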
# Lmaj promast: Leishmania major promastigote growth inhibition; inhibition, % at 10 µM; hit rate 9% among 200,000; Leishmania major promastigotes, resazurin fluorescence viability; in the data active = inhibition above about 50%;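 note: promastigotes grown with compound for 44 hours at 28 °C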
# WT yeast gro inh: growth inhibition of WT yeast, mitochondrial fusion screen; hit rate 2.1% among 190,000; inhibition, % at 10 µM; mitochondrial fusion phenotypic screen, WT strain; AID 1362; in the data active = inhibition above about 58%; tested in S. cerevisiae
# Insulin prom up: MIN6 insulin promoter up-regulation; MIN6 insulin promoter-GFP reporter, high-content imaging; stronger effect = higher value; z-score at 5 µM; hit rate 0.3% among 190,000;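 active = z-score above 3 at 5 µM with at least 500 cells counted in the well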
# ROMK primary: modulators of human ROMK potassium channel. P48048. Tet-inducible ROMK, thallium flux fluorescence; actives lie on both sides. B-score at 10 µM. hit rate 2% among 130,000;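 active = signal ratio slope over the read window, or its plate-corrected B-score, at least 3 SD from the plate mean, either direction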;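 note: B-score of the F/F0 ratio slope over 7 to 12 s after thallium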
# Numbers without * were called inactive; ? = inconclusive; · = no result shown. The list is not random: actives were taken first. Their share in the collection is about 12%.
SMILES,Cl transport mod,Insulin prom inh,Lmaj promast,WT yeast gro inh,Insulin prom up,ROMK primary
C=C1CCN([C@@H](C)C(=O)NCc2cc(OC)c(OC)c(OC)c2)S(=O)(=O)c2ccccc21,-0.061,·,·,·,-0.28,·
COc1ccc(S(=O)(=O)Nc2nc3ccccc3nc2Nc2ccc3c(c2)OCO3)cc1,1.7,-20,5,6,0.24,-0.63
Cc1ccc(C)c(SCC(=O)NC(=O)Nc2ccc3c(c2)OCCO3)c1,0.68,80*,-4,1,·,-1.1
CN(C)CCCNc1nc2sc3c(c2c(=O)n1CCc1ccccc1)CCCCC3,0.1,·,·,·,-1.9,·
C=CCn1c(C)cc(C(=O)COc2ccc(S(=O)(=O)N3CCCC3)cc2[N+](=O)[O-])c1C,-0.026,-20,86*,11,-0.33,·
O=C(Nc1ccc2c(c1)OCO2)C1CCCCN1S(=O)(=O)c1ccccc1 (stereo not drawn),1.3,9,65*,18,0.26,-0.45
O=C(CSc1cccc[n+]1[O-])N1CCc2ccccc21,-0.036,·,·,·,-0.1,·
C/C(O)=C(/C=NCC(=O)O)C(=O)Nc1nccs1,1.4,20,9,-11,-0.11,1.6
CCOc1ccc(S(=O)(=O)N/N=C2/CC(c3ccccc3)Oc3ccccc32)cc1 (stereo not drawn),0.61,29,50*,39,-1.1,0.46
CCOc1ccccc1NC(=S)NC(=O)CCCOc1ccc(Cl)cc1Cl,-0.53,-21,-2,37,·,1
CCOC(=O)c1c(-c2ccc(C)o2)csc1NC(=O)CN1CCOCC1,·,-40,89*,-1,0.26,-1.1
Cc1nc(NC(C)c2ccccc2)c2oc3ccccc3c2n1 (stereo not drawn),-0.61,17,17,66*,?,·
Cc1ccc(C(=O)CN2C(=O)c3ccccc3S2(=O)=O)cc1,0.17,·,·,·,-0.06,·
CCn1c2ccccc2c2cc(NC(=O)CSc3nnc(-c4cccc(F)c4)o3)ccc21,-0.36,-11,4,·,-0.21,0.095
O=C(NCc1cc(C(F)(F)F)cc(C(F)(F)F)c1)C1CC(c2ccccc2[N+](=O)[O-])=NO1 (stereo not drawn),0.3,·,88*,8,-0.56,-0.34
CCOC(=O)C1=C(C)N(CC(C)C)C(=O)/C1=C\c1cccs1,0.45,·,·,·,-0.84,0.26
O=C(CCCNS(=O)(=O)c1cccc2nsnc12)NC1CCCCC1,-0.046,·,-3,-12,0.51,·
CN(C(=O)c1sc2nc(N3CCOCC3)c3c(c2c1N)CCCC3)c1ccccc1,-1.2,6,100*,29,-0.13,-0.42
C#CCOc1ccc(/C=N/O)cc1Cl,0.39,38,55*,13,-0.56,·
CC(C)(Oc1ccc(Cl)cc1)C(=O)N1CCN(c2ccccn2)CC1,-0.48,3,62*,27,·,·
CN1CCN(c2ccc(C(=O)c3ccccc3)cc2[N+](=O)[O-])CC1,0.034,67*,81*,22,0.07,-1.9
C=CCN1C(=O)C(CC(=O)O)SC1=Nc1c(C)n(C)n(-c2ccccc2)c1=O (stereo not drawn),0.008,3,-17,-7,1.2,0.56
CC(C)c1ccc(C(=O)NCCCN2CCN(CCCNC(=O)c3ccc(C(C)C)cc3)CC2)cc1,-1.8,-5,13,11,0.08,-2.1
CCCc1[nH]nc2c1C(c1cn[nH]c1-c1ccc(F)cc1)C(C#N)=C(N)O2 (stereo not drawn),1.6,-8,73*,12,0.64,·
Cc1ccc(-n2c(O)c(C=NC3CCS(=O)(=O)C3)c3ccccc3c2=O)c(C)c1 (stereo not drawn),-0.71,·,·,·,0.07,·
SMILES,Cl transport mod,Insulin prom inh,Lmaj promast,WT yeast gro inh,Insulin prom up,ROMK primary
Cc1ccc(NC(=O)/C(=C/c2ccco2)c2ccccc2)c(C)c1,·,-4,48,7,0.48,-0.66
CCOC(=O)Cn1c(S(=O)(=O)Cc2cccc(F)c2)nc(-c2ccccc2)c1-c1ccccc1,·,-59,90*,28,-0.81,·
COC(=O)CSc1nnc(Cc2ccccc2)n1-c1ccc(C)cc1,0.21,-112,-5,-23,0.02,·
CCOC(=O)c1c(/N=C/N(C)C)sc(/C=N/Nc2ccccc2)c1-c1ccc(Cl)cc1,-0.016,-12,94*,-27,0.02,-0.018
OCCCCNCc1ccc(OCc2ccccc2Cl)cc1,0.088,16,97*,45,·,·
COC(=O)c1cc2cc(NS(=O)(=O)c3ccc(C)cc3)ccc2s1,·,67,100*,0,0.82,·
CCOc1ccc(N2C(=O)/C(=C/c3ccccc3)N=C2SC)cc1,1.1,53,3,-14,-0.44,-0.11
CCc1ccc(/C=C/C(=O)C2C(=O)c3ccccc3C2=O)cc1,19*,·,1,7,1.1,·
C/C(=N\NC(=O)COc1ccc(C)cc1Br)c1cc([N+](=O)[O-])cs1,1.7,·,59*,4,-1.5,-0.29
